In the supplement of paper PMC10681739:

How the values were obtained:
ETS1 [1] = target: T1, ETS1 (UniProt P14921); assay: ETS1 binding intensity (PBM fluorescence), ETS1 alone (arbitrary fluorescence units); higher = stronger binding; conditions: ETS1 concentration 1 nM; RUNX1 concentration 0 nM
T1 sequence: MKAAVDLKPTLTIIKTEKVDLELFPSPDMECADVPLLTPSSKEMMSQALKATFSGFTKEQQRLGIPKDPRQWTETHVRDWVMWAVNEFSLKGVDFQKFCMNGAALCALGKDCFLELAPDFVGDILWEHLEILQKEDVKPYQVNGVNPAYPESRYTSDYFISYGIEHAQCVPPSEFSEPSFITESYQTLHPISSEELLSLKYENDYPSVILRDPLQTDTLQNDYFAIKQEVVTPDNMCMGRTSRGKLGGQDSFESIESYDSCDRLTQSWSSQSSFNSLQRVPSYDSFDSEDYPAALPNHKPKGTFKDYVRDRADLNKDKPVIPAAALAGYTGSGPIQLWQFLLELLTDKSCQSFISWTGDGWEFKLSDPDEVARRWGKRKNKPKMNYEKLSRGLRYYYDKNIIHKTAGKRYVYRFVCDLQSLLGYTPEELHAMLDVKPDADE

RUNX1 [2] = target: RUNX1 (UniProt Q01196); assay: RUNX1 binding intensity (PBM fluorescence), RUNX1 alone (arbitrary fluorescence units); higher = stronger binding; conditions: RUNX1 concentration 2 nM; ETS1 concentration 0 nM
Protocol: (§1)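 Cooperative gcPBM on 36-bp genomic probes with neighbouring ETS1 and RUNX1 sites. Recombinant human RUNX1 (2 nM) was incubated alone or with ETS1 (25 nM) and detected with anti-RUNX1 antibody plus Alexa488 secondary. Values are medians over 4 replicate spots; the RUNX1+ETS1 data were normalised to the RUNX1-only data. The probes sit in constant array flanks that are not printed.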

ETS1 [3] = target: T1, ETS1; assay: ETS1 binding intensity (PBM fluorescence) in presence of RUNX1, normalised to ETS1-only experiment (arbitrary fluorescence units); higher = stronger binding; conditions: ETS1 concentration 1 nM; RUNX1 concentration 25 nM
RUNX1 [4] = target: RUNX1 (UniProt Q01196); assay: RUNX1 binding intensity (PBM fluorescence) in presence of ETS1, normalised to RUNX1-only experiment (arbitrary fluorescence units); higher = stronger binding; conditions: RUNX1 concentration 2 nM; ETS1 concentration 25 nM
Protocol: as §1
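For RUNX1 binding intensity (PBM fluorescence) in presence of ETS1, normalised to RUNX1-only experiment in this document: Full-length recombinant human ETS1 or RUNX1 bound to double-stranded 36-bp genomic probes on microarrays, detected by protein-specific primary antibody and Alexa488 secondary, spot fluorescence as median of four replicate spots.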
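For RUNX1 binding intensity (PBM fluorescence), RUNX1 alone in this document: Full-length recombinant human RUNX1 bound to double-stranded 36-bp genomic probes on a high-density microarray, scored as Alexa488 fluorescence per spot via anti-RUNX1 antibody, median of four replicate spots.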

Chain of RUNX1 (Q01196 whole entry): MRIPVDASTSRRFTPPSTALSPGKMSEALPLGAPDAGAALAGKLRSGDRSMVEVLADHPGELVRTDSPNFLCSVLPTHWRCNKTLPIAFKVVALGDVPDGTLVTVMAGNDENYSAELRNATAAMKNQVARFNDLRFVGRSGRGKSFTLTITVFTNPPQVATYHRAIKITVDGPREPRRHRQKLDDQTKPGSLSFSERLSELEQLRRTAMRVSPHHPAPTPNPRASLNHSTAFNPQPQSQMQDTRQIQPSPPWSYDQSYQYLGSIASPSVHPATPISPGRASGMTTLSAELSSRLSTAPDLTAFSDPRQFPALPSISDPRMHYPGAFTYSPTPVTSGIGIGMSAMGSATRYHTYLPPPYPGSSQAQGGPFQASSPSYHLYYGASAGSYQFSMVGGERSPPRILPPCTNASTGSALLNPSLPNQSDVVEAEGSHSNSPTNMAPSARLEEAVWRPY

Sequence	ETS1 binding intensity (ETS1 [1])	RUNX1 binding intensity (RUNX1 [2])	ETS1 binding intensity (ETS1 [3])	RUNX1 binding intensity (RUNX1 [4])
CTACAAACGGCTTCCTCCTGCCTAACCACAACCTCA	455	3280	1130	5340
CCAGACCCGGCGGAACTACCGTGCCCACAAGGCAGC	396	876	564	894
GTGGTCTCTGCCACTTCCTGTGGTGTAAACAGTCTC	2680	843	3730	2890
CGTCACTTCCCACGCGACTGCCTGCGGGAAACATGG	550	1150	704	1680
CCCTCACCCCAGCTTTCCTGTGGTTAACCAAACCCC	518	7290	822	9960
AGGGACCCGGATGTCTGGTCTGCGGCTGCTCCTCTA	1460	756	2120	1250
GTCACAGGAAAGAAGGAGCCTCGCCTTAACCGCACC	447	1170	2930	1310
TTTGATTTCCTGTCTCCATGTTGTGGTCAAGATTGC	1080	1370	2990	4420
TTTGTAAGAGGAGGAAGTGGTTTGTAAGAGGAGAAA	2180	835	3260	1270
ACATTTCCTTTTGGTATTTAAAGTAACCACACAGAA	495	1060	668	2120
ATCATCTAGGAGACAGGATGTGGTTAGGGTGTTAAA	6360	1070	59800	7840
TACATAGGCGGAAGTGGCCTGCGGGCGCCGGAGTTG	3980	714	9480	1710
GGTCCCCCCGGTTCCGGCGCGGTTGAGGCCTTCGGT	683	758	676	1170
CCACGTAAAGGCGGAAGCGGTTGAGTGGACGCCATC	3090	708	4150	1640
ACACCGGAAGCCCAACAGCATGCCGAGTAACCACCC	1120	864	1170	1310
TGGCAGCCACATCCTGCCTGTGGCTAGGTCAACCCA	1220	794	1290	3730
ACTCCCTAGAGCAGGAAGCCTGTGGTTTGTAATTGG	1140	1040	7950	1480
ATAGAAACTACAGGAAATACTGTGGTCAGGTTTTGA	2770	822	9500	1380
TCTGATGTGCCTTCTTCCTGACCACAGCAACTACTA	392	1250	511	1270
ATGGCGGAGCGGAAGTCCCAGCCACAACGCGAAAAG	3810	782	5670	1370
CCTCAATTTCCTGGCCAGAGAAACCACTGCCTCTCA	546	1030	526	1810
ACAGCTCACACAGGAAATACAAACCTCAAAAAGCAA	2600	1070	7480	1670
CCAGGGCCGGAAGTGCTGGTGGTGGTTTCCATCATG	8960	733	13900	1750

Sequence	ETS1 binding intensity (ETS1 [1])	RUNX1 binding intensity (RUNX1 [2])	ETS1 binding intensity (ETS1 [3])	RUNX1 binding intensity (RUNX1 [4])
GTTCATCCAGGAAACCCCAACCCAGTGCCGCAGTAT	538	895	464	1080
GAGAAACAAACAGGATGTGGTCTCTGCCCTGGAGGA	7010	737	12000	2420
GGCTCGGCAAACATCCGGCTCCGCGGTGGAACGGGA	1430	785	1910	1580
ACTGCTTGATTTTCAGGAAGTGGTAAAGTGGCAGGT	3700	782	9050	957
ATCACTTGTTTCCGCCAGCAAACCACAGGTCCCCAG	417	1550	811	3750
TTGACCCGGACGTGGACAAAAGACCGCAAAGGACGC	806	1100	3090	1540
GGGCCAGAGACGCCGGAAGTGACCGCGCGGTGCGCC	11700	729	18400	1210
GGGGCAGCTTCCGGCAGGAGAGCCCGCATTCCCGGC	903	1460	771	2470
GAAGCGCTGGGCGGAAGTGGCTGTGGCTTTGCCCTT	9200	735	14300	1620
AGTCAGCAGAGAGGAAGTGGTTAGTCCTGCCTTGAA	2240	742	4900	1870
CTCCTTCCTGTGTGTTACTCTTAAAAACCACAGAGG	519	1230	1780	3040
TTCAGTCCTGGTTTCCTGTGGTTCTAGGATCTTTAT	903	828	957	1440
CTGTCCCTAGCAGGATGTGGTTTGCACATTGCTGCT	3220	962	12500	4600
TCTTTGAGAAGCGGATGTGGTAAACTTGCCTCTGTT	5970	801	36600	10000
TCAGGGGAGCGAGCAGGAAGTGGTAAGATTTGATAG	3680	696	7210	1230
CAAAGTGATGGGGGAAATGGTTGTGGTTTTGGGTGG	553	1180	3760	1500
CCTTTACGTTTTCCTGTTGCGGGTTCTATCGCTCTG	506	1600	592	3260
CCTAGAACCGGAAGAGAAAGGGGCTGCGGTGCAGCA	1680	845	6270	1420
GACATCTTCCGGTTGCTACAGGTTACGGCGGTTGCT	2700	778	2640	1640
GGGGAACGGAAGCTGCTGTCGTTACTGGCGGTTGTA	1510	767	1320	929
AAAGAGGAAATCACATACCCGAAAACCACATGCACA	513	944	1050	1200
TTGTCTGCATCCTGTGCTGTGTGGTAGCTCTGGGTT	510	702	541	1490
CTCTGAGCAGGAAGTGACAAAACCACGCAGGGCAGG	3150	798	6770	1160
